Results: PubChem BioAssay AID1159580 (chemical genetic matrix, 2015)
Out of some 5,500 compounds screened, about 2,000 (36%) were called active. Not shown: some 18% with an inconclusive outcome. No stated cut-off is given here; in the data, active means normalized growth mostly below about 0.91 (no sharp cut-off); inconclusive means no clear call, values can overlap the other calls; inactive means mostly above about 0.92. Some of the results follow.

Assay: chemical genetic growth profiling, strain panel (AID 1159580);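 further: tested at 20 µM; growth read once vehicle control cultures reached saturation at 30 °C; 1 = growth at the plate median or of vehicle wells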
Settings: growth OD

Measured: normalized growth

CCCCOC(=O)c1ccccc1C(=O)OCCCC
inactive: S. cerevisiae deletion strains, locus YJR066W, strain TOR1, stronger effect = lower value 0.92 | S. cerevisiae deletion strains, locus YJR075W, strain HOC1, stronger effect = lower value 0.991 | S. cerevisiae deletion strains, locus YKL009W, strain mrt4, stronger effect = lower value 0.941 | S. cerevisiae deletion strains, locus YKL068W, stronger effect = lower value 0.977 | S. cerevisiae deletion strains, locus YKL085W, strain MDH1 (second series), stronger effect = lower value 0.984 | S. cerevisiae deletion strains, locus YKL085W, strain MDH1, stronger effect = lower value 0.984 | S. cerevisiae deletion strains, locus YKL160W, strain elf1, stronger effect = lower value 0.985 | S. cerevisiae deletion strains, locus YKL190W, strain CNB1, stronger effect = lower value 0.972 | S. cerevisiae deletion strains, locus YKR001C, strain vps1, stronger effect = lower value 0.983 | S. cerevisiae deletion strains, locus YKR026C, strain gcn3, stronger effect = lower value 0.986 | S. cerevisiae deletion strains, locus YKR091W, strain srl3, stronger effect = lower value 0.982 | S. cerevisiae deletion strains, locus YLL001W, strain dnm1, stronger effect = lower value 0.987 | S. cerevisiae deletion strains, locus YLL026W, stronger effect = lower value 0.982 | S. cerevisiae deletion strains, locus YLL041C, strain sdh2, stronger effect = lower value 0.975 | S. cerevisiae deletion strains, locus YLR027C, strain aat2, stronger effect = lower value 0.974 | S. cerevisiae deletion strains, locus YLR039C, strain RIC1, stronger effect = lower value 0.941 | S. cerevisiae deletion strains, locus YLR058C, strain SHM2, stronger effect = lower value 0.968 | S. cerevisiae deletion strains, locus YLR102C, strain apc9, stronger effect = lower value 0.982 | S. cerevisiae deletion strains, locus YLR113W, strain HOG1, stronger effect = lower value 0.89 | S. cerevisiae deletion strains, locus YLR221C, strain rsa3, stronger effect = lower value 0.957 | S. cerevisiae deletion strains, locus YLR258W, strain gsy2, stronger effect = lower value 0.974 | S. cerevisiae deletion strains, locus YLR262C, strain YPT6, stronger effect = lower value 0.931 | S. cerevisiae deletion strains, locus YLR268W, strain sec22, stronger effect = lower value 0.96 | S. cerevisiae deletion strains, locus YLR320W, strain mms22, stronger effect = lower value 0.924 | S. cerevisiae deletion strains, locus YLR330W, strain CHS5, stronger effect = lower value 0.977 | S. cerevisiae deletion strains, locus YLR342W, strain FKS1 (second series), stronger effect = lower value 0.875 | S. cerevisiae deletion strains, locus YLR342W, strain FKS1, stronger effect = lower value 0.948 | S. cerevisiae deletion strains, locus YLR357W, strain rsc2, stronger effect = lower value 1.02 | S. cerevisiae deletion strains, locus YLR370C, strain arc18, stronger effect = lower value 0.99 | S. cerevisiae deletion strains, locus YLR371W, strain rom2, stronger effect = lower value 0.974 | S. cerevisiae deletion strains, locus YLR384C, strain iki3, stronger effect = lower value 0.99 | S. cerevisiae deletion strains, locus YLR418C, strain cdc73, stronger effect = lower value 0.978 | S. cerevisiae deletion strains, locus YML016C, strain PPZ1, stronger effect = lower value 0.992 | S. cerevisiae deletion strains, locus YML032C, strain rad52, stronger effect = lower value 0.982 | S. cerevisiae deletion strains, locus YML120C, strain ndi1, stronger effect = lower value 0.983 | S. cerevisiae deletion strains, locus YML124C, strain tub3, stronger effect = lower value 0.975 | S. cerevisiae deletion strains, locus YMR058W, strain fet3, stronger effect = lower value 0.992 | S. cerevisiae deletion strains, locus YMR078C, strain ctf18, stronger effect = lower value 0.979 | S. cerevisiae deletion strains, locus YMR125W, strain sto1, stronger effect = lower value 0.969 | S. cerevisiae deletion strains, locus YMR129W, stronger effect = lower value 0.98 | S. cerevisiae deletion strains, locus YMR205C, strain PFK2, stronger effect = lower value 0.949 | S. cerevisiae deletion strains, locus YMR223W, strain ubp8, stronger effect = lower value 0.975 | S. cerevisiae deletion strains, locus YMR231W, strain pep5, stronger effect = lower value 0.996 | S. cerevisiae deletion strains, locus YMR263W, strain SAP30, stronger effect = lower value 0.977 | S. cerevisiae deletion strains, locus YMR307W, strain GAS1, stronger effect = lower value 0.713 | S. cerevisiae deletion strains, locus YNL067W, strain RPL9B, stronger effect = lower value 0.979 | S. cerevisiae deletion strains, locus YNL071W, strain lat1, stronger effect = lower value 0.944 | S. cerevisiae deletion strains, locus YNL128W, strain TEP1, stronger effect = lower value 0.98 | S. cerevisiae deletion strains, locus YNL153C, strain GIM3, stronger effect = lower value 0.998 | S. cerevisiae deletion strains, locus YNL183C, strain NPR1, stronger effect = lower value 0.911 | S. cerevisiae deletion strains, locus YNL209W, strain ssb2, stronger effect = lower value 0.99 | S. cerevisiae deletion strains, locus YNL233W, strain BNI4, stronger effect = lower value 0.994 | S. cerevisiae deletion strains, locus YNL248C, strain rpa49, stronger effect = lower value 0.987 | S. cerevisiae deletion strains, locus YNL250W, strain rad50, stronger effect = lower value 0.961 | S. cerevisiae deletion strains, locus YNL271C, strain bni1, stronger effect = lower value 0.978 | S. cerevisiae deletion strains, locus YNL298W, strain CLA4, stronger effect = lower value 0.966 | S. cerevisiae deletion strains, locus YNL307C, strain MCK1, stronger effect = lower value 0.952 | S. cerevisiae deletion strains, locus YNL322C, strain KRE1 (second series), stronger effect = lower value 0.981 | S. cerevisiae deletion strains, locus YNL322C, strain KRE1, stronger effect = lower value 0.978 | S. cerevisiae deletion strains, locus YNR049C, strain mso1, stronger effect = lower value 0.976 | S. cerevisiae deletion strains, locus YNR052C, strain pop2, stronger effect = lower value 0.971 | S. cerevisiae deletion strains, locus YOL006C, strain TOP1, stronger effect = lower value 0.94 | S. cerevisiae deletion strains, locus YOL012C, strain htz1 0.914 | S. cerevisiae deletion strains, locus YOL147C, strain pex11, stronger effect = lower value 0.976 | S. cerevisiae deletion strains, locus YOR001W, strain rrp6, stronger effect = lower value 0.979 | S. cerevisiae deletion strains, locus YOR061W, strain CKA2, stronger effect = lower value 0.984 | S. cerevisiae deletion strains, locus YOR069W, strain VPS5, stronger effect = lower value 0.977 | S. cerevisiae deletion strains, locus YOR070C, strain gyp1, stronger effect = lower value 0.983 | S. cerevisiae deletion strains, locus YOR080W, strain dia2, stronger effect = lower value 0.99 | S. cerevisiae deletion strains, locus YOR083W, strain WHI5, stronger effect = lower value 0.98 | S. cerevisiae deletion strains, locus YOR106W, strain vam3, stronger effect = lower value 0.916 | S. cerevisiae deletion strains, locus YOR136W, strain idh2, stronger effect = lower value 0.988 | S. cerevisiae deletion strains, locus YOR144C, strain elg1, stronger effect = lower value 0.973 | S. cerevisiae deletion strains, locus YOR184W, strain ser1, stronger effect = lower value 0.943 | S. cerevisiae deletion strains, locus YOR231W, strain MKK1, stronger effect = lower value 0.945 | S. cerevisiae deletion strains, locus YOR265W, strain rbl2, stronger effect = lower value 0.986 | S. cerevisiae deletion strains, locus YOR270C, strain vph1, stronger effect = lower value 0.846 | S. cerevisiae deletion strains, locus YOR290C, strain snf2, stronger effect = lower value 0.975 | S. cerevisiae deletion strains, locus YOR316C, strain cot1, stronger effect = lower value 0.977 | S. cerevisiae deletion strains, locus YPL055C, strain LGE1, stronger effect = lower value 0.967 | S. cerevisiae deletion strains, locus YPL078C, strain atp4, stronger effect = lower value 0.98 | S. cerevisiae deletion strains, locus YPL106C, strain sse1, stronger effect = lower value 1.02 | S. cerevisiae deletion strains, locus YPL240C, strain hsp82, stronger effect = lower value 0.969 | S. cerevisiae deletion strains, locus YPL241C, strain CIN2, stronger effect = lower value 0.976 | S. cerevisiae deletion strains, locus YPL256C, strain CLN2, stronger effect = lower value 0.973 | S. cerevisiae deletion strains, locus YPR119W, strain clb2, stronger effect = lower value 0.974 | S. cerevisiae deletion strains, locus YPR141C, strain kar3, stronger effect = lower value 0.978 | S. cerevisiae deletion strains, locus YPR163C, strain tif3, stronger effect = lower value 0.97 | S. cerevisiae deletion strains, locus YPR167C, strain met16, stronger effect = lower value 0.984 | S. cerevisiae deletion strains, strain wtn01, stronger effect = lower value 0.965 | S. cerevisiae strains, strain wild type, stronger effect = lower value 0.987
active: S. cerevisiae deletion strains, locus YLR262C, strain YPT6 (second series), stronger effect = lower value 0.838
